Experimental data: PubChem BioAssay (NCATS)
Records with an inconclusive call do not appear. Where a call stands in place of a potency, no number is given. The source made the active and inactive calls. Calls follow the shape of the dose curve; as a rule, active = well fitted inhibition curve with a large enough effect; inconclusive = small, poorly fitted or top-dose-only effect; inactive = flat fitted curve, though single readings scatter.

Target: Ubiquitin carboxyl-terminal hydrolase 1 (Homo sapiens) (UniProt O94782)
Assay: Inhibitors of USP1/UAF1: Pilot qHTS (AID 504865);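 also: rhodamine fluorescence freed from ubiquitin-rhodamine substrate followed over time; top concentration of the series differs between compounds; nearly all actives have a fitted effect of over 35% in size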
Settings: purified USP1/UAF1, Ub-rhodamine cleavage fluorescence; series mostly up to 114 µM
Description: Deubiquitinating enzymes (DUBs) are a class of enzymes that can cleave isopeptide bond formed between the C-terminal carboxylate of ubiquitin and a lysine side-chain amino group on the target protein. Among them, ubiquitin specific proteases (USPs) constitute the largest DUB family. Human USPs are emerging as promising targets for pharmacological intervention because of their connection to a number of human diseases, including prostate, colon and breast cancer (1, 2), pediatric acute lymphoblastic leukemia (3), and familial cylindromatosis (4). The advantage of inhibiting USPs lies in the potential specificity of therapeutic intervention that can lead to better efficacy and reduce nonspecific side effects.
In a collaboration between the University of Delaware and the NIH Chemical Genomics Center, a high-throughput screen assay was developed to screen for USP1/UAF1 inhibitors. This miniaturized assay has a fluorescent read-out and is used to screen the NIH Molecular Libraries Small Molecule Repository (MLSMR) in order to identify a small molecule that inhibits USP1.
NIH Chemical Genomics Center [NCGC]
NIH Molecular Libraries Probe Centers Network [MLPCN]
Assay Submitter (PI): Zhihao Zhuang, University of Delaware
1. Priolo, C., et al. (2006) The isopeptidase USP2a protects human prostate cancer from apoptosis. Cancer Res 66, 8625-8632
2. Popov, N., et al. (2007) The ubiquitin-specific protease USP28 is required for MYC stability. Nat Cell Biol 9, 765-774
3. De Pitta, C., et al. (2005) A leukemia-enriched cDNA microarray platform identifies new transcripts with relevance to the biology of pediatric acute lymphoblastic leukemia. Haematologica 90, 890-898
4. Kovalenko, A., et al. (2003) The tumour suppressor CYLD negatively regulates NF-kappaB signalling by deubiquitination. Nature 424, 801-805
3 microliters of reagents (buffer in columns 3 and 4 as negative control and 1nM USP1/UAF1 complex in columns 1, 2, and 5-48) are dispensed into Greiner black solid bottom 1536-well assay plates. Compounds are then transferred via Kalypsys pin tool equipped with 1536-pin array (10nl slotted pins, V&P Scientific, San Diego, CA). Following an incubation step of 15 min at room temperature, 1ul of Ub-Rho substrate (150nM final concentration) is added to initiate the reaction. The plates are immediately centrifuged at 1000 rpm for 15 seconds, and subsequently transferred to a ViewLux high-throughput CCD imager (PerkinElmer) wherein kinetic measurements of fluorescence are acquired using 480 nm excitation/540 nm emission filter set (6 reads every 60 seconds, see Table 1). All reagents are diluted in an assay buffer consisting of 50mM HEPES (pH 7.8), 0.5mM EDTA, 0.1 mg/ml BSA, 1mM TCEP, and 0.01% Tween-20.

Sequence of Ubiquitin carboxyl-terminal hydrolase 1 (Homo sapiens) (O94782 whole entry, looked up): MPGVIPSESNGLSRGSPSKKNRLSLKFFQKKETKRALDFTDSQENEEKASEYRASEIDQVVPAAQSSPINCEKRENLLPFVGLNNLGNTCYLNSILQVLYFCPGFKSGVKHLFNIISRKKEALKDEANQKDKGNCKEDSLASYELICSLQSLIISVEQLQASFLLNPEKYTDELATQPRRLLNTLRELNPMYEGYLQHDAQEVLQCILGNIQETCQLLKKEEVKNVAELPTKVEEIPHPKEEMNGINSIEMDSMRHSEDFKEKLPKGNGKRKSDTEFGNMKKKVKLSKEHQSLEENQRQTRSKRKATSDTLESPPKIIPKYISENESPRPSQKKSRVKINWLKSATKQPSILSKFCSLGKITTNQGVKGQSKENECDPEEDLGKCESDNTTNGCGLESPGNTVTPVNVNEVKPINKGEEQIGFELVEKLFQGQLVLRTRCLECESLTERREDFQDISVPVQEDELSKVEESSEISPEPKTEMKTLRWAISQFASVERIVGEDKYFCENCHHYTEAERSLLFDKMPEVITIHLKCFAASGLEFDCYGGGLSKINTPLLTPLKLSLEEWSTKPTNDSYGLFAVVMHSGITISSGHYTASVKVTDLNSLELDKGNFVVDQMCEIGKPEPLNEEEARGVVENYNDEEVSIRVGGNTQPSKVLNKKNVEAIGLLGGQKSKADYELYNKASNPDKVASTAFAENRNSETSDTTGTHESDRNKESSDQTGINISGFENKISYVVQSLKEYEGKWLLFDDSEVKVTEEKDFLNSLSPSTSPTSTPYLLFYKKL

Row | Structure (SMILES) | Potency
1 | Cc1cc(O)cc(C)c1Cl | inactive
2 | NC(N)=NS(=O)(=O)c1ccc(N)cc1 | inactive
3 | COc1ccccc1OCC(O)CO (stereo not given) | inactive
4 | Cc1ccc(C(C)C)c(O)c1 | inactive
5 | CCCCCCCC(=O)OCC(COC(=O)CCCCCCC)OC(=O)CCCCCCC | inactive
6 | O=C(O)c1cc(=O)c2ccccc2o1 | inactive
7 | CCN(CC)CC1CCCCN1CC(=O)N1c2ccccc2C(=O)Nc2cccnc21 (stereo not given) | inactive
8 | Cc1cc(OI)c(C(C)C)cc1-c1cc(C(C)C)c(OI)cc1C | inactive
9 | COC(=O)c1ccccc1C(=O)c1ccc(OCCN2CCCCC2)cc1 | inactive
10 | O=C(O)Cc1cn(-c2ccccc2)nc1-c1ccc(Cl)cc1 | inactive
11 | Cc1ccsc1/C=C/C1=NCCCN1C | inactive
12 | COC(=O)c1ccc(O)cc1 | inactive
13 | Cc1cccc(C)c1NC(=O)CC12CCCN1CCC2 | inactive
14 | NC(=O)CC[C@@H](N)C(=O)O | inactive
15 | NC(N)=NCCN1CCCCCCC1 | inactive
16 | C=CCNC(N)=S | inactive
17 | C[C@H]1COc2c(C3(N)CC3)c(F)cc3c(=O)c(C(=O)O)cn1c23 | inactive
18 | CC(=O)N[C@@H](Cc1ccc(O)cc1)C(=O)O | inactive
19 | COc1ccccc1Oc1c(NS(=O)(=O)c2ccc(C(C)(C)C)cc2)nc(-c2ncccn2)nc1OCCO | inactive
20 | CCCOC(=O)c1ccc(N)cc1 | inactive

Row | Structure (SMILES) | Potency
21 | COc1ccc(O)cc1 | inactive
22 | O=C(O)CCCc1ccccc1 | inactive
23 | Cc1c(N(C)C)c(=O)n(-c2ccccc2)n1C | inactive
24 | COc1cc(C(=O)NCCCCCC(=O)O)cc(OC)c1OC | inactive
25 | CNc1c2c(nn1C)CCCC2 | inactive
26 | NC(=O)NC1NC(=O)NC1=O (stereo not given) | inactive
27 | CCCCCCCCCCCCCCCCN | inactive
28 | COc1ccc(C(=O)N2CCN(CC(=O)N3CCOCC3)CC2)cc1 | inactive
29 | O=C(O)Cc1ccc(CCNS(=O)(=O)c2ccc(Cl)cc2)cc1 | inactive
30 | O=C(O)CNC(=O)c1ccccc1I | inactive
31 | Cc1ncc(CO)c(CN)c1O | inactive
32 | CC1CC(OC(=O)c2ccccc2O)CC(C)(C)C1 (stereo not given) | inactive
33 | CC(=O)N(CC(O)CO)c1c(I)c(C(=O)NCC(O)CO)c(I)c(C(=O)NCC(O)CO)c1I (stereo not given) | inactive
34 | CN1CCN(C(=O)C2CCCCC2)CC1 | inactive
35 | Cc1cc(=O)[nH]c(=S)[nH]1 | inactive
36 | O=C(c1ccccc1)C(O)c1ccccc1 (stereo not given) | inactive
37 | O=C(O)c1ccccc1OP(=O)(O)O | inactive
38 | NNC(=O)CP(=O)(c1ccccc1)c1ccccc1 | inactive
39 | CC(N)CCCC(C)(C)O (stereo not given) | inactive
40 | Cc1cc(-n2nc3ccc(Cl)cc3n2)c(O)c(C(C)(C)C)c1 | inactive
